Results filed as inconclusive are left out. Activity calls are given as the source filed them. Rule for the calls, unless noted: active = hit-call score of the fitted dose curve at least 0.9, where 1 is the maximum; inactive = score below 0.9.
What was measured:
[1] = CEETOX_H295R_CORTISOL_noMTC: CeeTox H295R High-throughput Steroidogenesis Assay for Cortisol, maximum tolerated concentration (MTC) filtered results only (AID 2283916); settings: actives raise or lower the signal
Method: (§1) CEETOX_H295R is a cell-based, multiplexed-readout assay that uses H295R, a human adrenal gland cell line, with measurements taken at 48 hours after chemical dosing in a 96-well plate.CEETOX_H295R_CORTISOL_noMTC is one of 12 assay component(s) measured or calculated from the CEETOX_H295R assay (11 hormones and 1 viability assay). It is designed to make measurements of hormone induction, a form of inducible reporter, as detected with absorbance signals by HPLC-MS-MS technology. The concentrations for these components have not been pre-filtered for the maximum tolerated concentration (MTC) based on the MTT assay (_noMTC).Data from the assay component CEETOX_H295R_CORTISOL_noMTC was analyzed into 1 assay endpoint. This assay endpoint, CEETOX_H295R_CORTISOL_noMTC, was analyzed with bidirectional fitting relative to DMSO as the negative control and baseline of activity. […]
(§2) Cell culture and media preparation procedures were conducted in accordance with OECD Test No. 456 guidelines, with minor modifications. […] For steroid quantification, media samples were shipped to OpAns, LLC (Durham, NC) on dry ice, and samples were thawed to room temperature prior to liquid-liquid extraction. […] Steroid hormones were separated by HPLC, eluted using a reverse phase C18 gradient with electrospray positive ionization, followed by quantification by tandem mass spectrometry (MS/MS). […]

[2] = CEETOX_H295R_CORTIC_noMTC: CeeTox H295R High-throughput Steroidogenesis Assay for Corticosterone (CORTIC), maximum tolerated concentration (MTC) filtered results only (AID 2283917); settings: actives raise or lower the signal
Procedure, shortened: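 H295R adrenal cells pre-stimulated 48 h with 10 uM forskolin, then exposed 48 h to chemical in 0.1% DMSO; corticosterone in medium quantified by HPLC-MS/MS, fitted bidirectionally versus DMSO without MTT-based concentration filtering.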

[3] = CEETOX_H295R_DOC_noMTC: CeeTox H295R High-throughput Steroidogenesis Assay for DOC, maximum tolerated concentration (MTC) filtered results only (AID 2283918); settings: actives raise or lower the signal
Procedure, shortened: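 H295R cells prestimulated 48 h with 10 uM forskolin, then exposed 48 h to chemical in 0.1% DMSO. 11-Deoxycorticosterone in medium measured by MTBE extraction and HPLC-MS/MS; bidirectional fit vs DMSO, no MTC filter.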

[4] = CEETOX_H295R_ESTRADIOL_noMTC: CeeTox H295R High-throughput Steroidogenesis Assay for Estradiol, maximum tolerated concentration (MTC) filtered results only (AID 2283919); settings: actives raise or lower the signal
Procedure, shortened: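 H295R human adrenal cells pre-stimulated 48 h with 10 uM forskolin, then exposed 48 h to chemical (0.1% DMSO final). Estradiol in medium measured by HPLC-MS/MS after MTBE extraction and dansyl derivatization; bidirectional fit versus DMSO, concentrations not MTT-filtered.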

[5] = CEETOX_H295R_PROG_noMTC: CeeTox H295R High-throughput Steroidogenesis Assay for Progesterone (PROG), maximum tolerated concentration (MTC) filtered results only (AID 2283920); settings: actives raise or lower the signal
Procedure, shortened: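 H295R cells, prestimulated 48 h with 10 uM forskolin, exposed 48 h to chemical in 0.1% DMSO. Medium progesterone quantified by MTBE extraction and HPLC-MS/MS; bidirectional fit versus DMSO, concentrations not MTT-filtered.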

[6] = CEETOX_H295R_ESTRONE_noMTC: CeeTox H295R High-throughput Steroidogenesis Assay for Estrone, maximum tolerated concentration (MTC) filtered results only (AID 2283921); settings: actives raise or lower the signal
Procedure, shortened: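 H295R cells prestimulated 48 h with 10 uM forskolin, then exposed 48 h to chemical in 0.1% DMSO; medium estrone measured by HPLC-MS/MS after MTBE extraction and dansyl derivatization, fitted bidirectionally versus DMSO without MTT-based MTC filtering.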

[7] = CEETOX_H295R_TESTO_noMTC: CeeTox H295R High-throughput Steroidogenesis Assay for Testosterone (TESTO), maximum tolerated concentration (MTC) filtered results only (AID 2283924); settings: actives raise or lower the signal
Method: as §1, with “plate.CEETOX_H295R_TESTO_noMTC” for “plate.CEETOX_H295R_CORTISOL_noMTC”, “CEETOX_H295R_TESTO_noMTC” for “CEETOX_H295R_CORTISOL_noMTC”, “CEETOX_H295R_TESTO_noMTC,” for “CEETOX_H295R_CORTISOL_noMTC,”
as §2

[8] = target: PGR (gene 5241) (UniProt P06401); experiment: TOX21_PR_BLA_Followup_Agonist_ratio: Tox21 HEK293 Progesterone Receptor (PR) Agonism Beta-lactamase Follow-Up Assay, Ratio (AID 2283933; active = hit-call score of the fitted dose curve at least 0.9, where 1 is the maximum)
Chain of PGR (gene 5241) (P06401 whole entry, looked up): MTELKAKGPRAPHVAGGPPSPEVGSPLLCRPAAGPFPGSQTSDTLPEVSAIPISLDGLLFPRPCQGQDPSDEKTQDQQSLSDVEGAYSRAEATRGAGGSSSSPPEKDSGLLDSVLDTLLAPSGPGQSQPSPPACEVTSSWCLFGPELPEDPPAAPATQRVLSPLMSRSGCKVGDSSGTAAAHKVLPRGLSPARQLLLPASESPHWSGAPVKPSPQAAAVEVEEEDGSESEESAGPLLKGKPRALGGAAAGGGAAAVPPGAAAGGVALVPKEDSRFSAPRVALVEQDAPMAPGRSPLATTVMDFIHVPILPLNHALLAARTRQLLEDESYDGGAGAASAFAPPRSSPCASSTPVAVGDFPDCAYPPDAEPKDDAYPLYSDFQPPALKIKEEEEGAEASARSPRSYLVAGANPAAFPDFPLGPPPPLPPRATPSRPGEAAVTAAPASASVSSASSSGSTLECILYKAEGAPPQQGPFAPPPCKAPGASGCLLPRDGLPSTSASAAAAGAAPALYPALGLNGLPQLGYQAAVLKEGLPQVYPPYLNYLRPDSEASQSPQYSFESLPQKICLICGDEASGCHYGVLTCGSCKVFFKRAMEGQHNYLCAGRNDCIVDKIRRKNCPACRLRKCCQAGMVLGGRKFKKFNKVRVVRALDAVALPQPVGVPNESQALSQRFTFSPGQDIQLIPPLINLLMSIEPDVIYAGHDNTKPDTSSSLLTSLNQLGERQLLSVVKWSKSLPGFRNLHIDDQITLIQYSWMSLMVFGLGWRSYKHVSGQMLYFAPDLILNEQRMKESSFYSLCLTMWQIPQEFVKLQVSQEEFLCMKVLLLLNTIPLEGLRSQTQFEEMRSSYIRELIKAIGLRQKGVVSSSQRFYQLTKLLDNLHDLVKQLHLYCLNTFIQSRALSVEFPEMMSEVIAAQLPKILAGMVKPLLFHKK
Procedure, shortened: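 Agonist-mode follow-up in HEK293T cells carrying a UAS-driven beta-lactamase reporter, grown in 2% charcoal-stripped serum. Compounds act for 16 hr; activity is the ch2/ch1 cleavage ratio, with same-well CellTiter-Glo viability run in parallel.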

[9] = target: PGR (gene 5241) (UniProt P06401); experiment: TOX21_PR_BLA_Followup_Antagonist_ratio: Tox21 HEK293 Progesterone Receptor (PR) Antagonism Beta-lactamase Follow-Up Assay, Ratio (AID 2283934; active = hit-call score of the fitted dose curve at least 0.9, where 1 is the maximum;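 note: PR-UAS-bla HEK293T cells stimulated with 1 nM R5020 agonist for 16 hr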)
Procedure, shortened: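 Antagonist mode used 1 nM R5020 (final) as agonist on a beta-lactamase reporter line in HEK293T cells. Activity was taken from the substrate cleavage ratio after 16 hr exposure.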

[10] = TOX21_PR_BLA_Followup_Agonist_viability: Viability Assessment in the Tox21 HEK293 Progesterone Receptor (PR) Agonism Beta-lactamase Follow-Up Assay (AID 2283935; active = hit-call score of the fitted dose curve at least 0.9, where 1 is the maximum;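 note: cells exposed to compound for 16 hr at 37 °C; signal loss means lower viability so actives are cytotoxic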)
Procedure, shortened: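 Multiplexed viability counter-screen: ATP-coupled luciferase signal measured after 30 min at room temperature, following 16 hr compound treatment of PR-UAS-bla HEK293T cells grown in charcoal-stripped serum.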

Measured: AC50

CC(C)(C)c1cc(CCC(=O)NCCCCCCNC(=O)CCc2cc(C(C)(C)C)c(O)c(C(C)(C)C)c2)cc(C(C)(C)C)c1O
active: [5] 0.452 µM
not listed: [8] | [9] | [10]
inactive: all other assays above

Nc1c(Br)cc([N+](=O)[O-])cc1Br
inactive: [1] | [2] | [3] | [4] | [5] | [6]

O=C(c1ccccc1)c1ccc(O)cc1O
inactive: [8] | [10]
active: [9] 63.5 µM
